Reference: PubChem BioAssay (NCATS)
Results filed as inconclusive are left out. The source made the active and inactive calls. Calls follow the shape of the dose curve; as a rule, active = well fitted curve in the direction sought with a large enough effect; inconclusive = small, poorly fitted or top-dose-only effect, or another doubt; inactive = no such curve, though single readings can be large; an effect the other way counts as inactive or inconclusive. *1 amine or outer side, *2 acyl side, *3 side chain or, on linkers, in order; H or OH if unused. Where a SMILES comes first, the peptide text is derived from it. Bridges are numbered along the chain shown (N, C = ends). [ ]: non-standard residue; d: D form. The star is where a group is joined. ξ: configuration not given here. ξhTyr(3S-OH,4S-OH,3'-OSO3H) = NC(C(=O)O)[C@H](O)[C@@H](O)c1ccc(O)c(OS(=O)(=O)O)c1; Orn(4R-OH,5R-OH) = O=C([C@H](C[C@@H](O)[C@@H](O)N[*:3])N[*:1])[*:2]; X2 = CCCCCOc1ccc(-c2cc(-c3ccc(C(=O)*)cc3)no2)cc1; X3 = C[C@H]1CN([*:1])C(C(=O)[*:2])[C@H]1O; ξGln(3R-OH) = NC(=O)C[C@@H](O)C(N)C(=O)O; ξTyr(βOH) = NC(C(=O)O)C(O)c1ccc(O)cc1; ξPro(4R-OH) = O=C(O)C1C[C@@H](O)CN1; ξThr(3R) = C[C@@H](O)C(N)C(=O)O

Assays:
[1] = molecular target: Calcium and integrin-binding protein 1 (Homo sapiens) (UniProt Q99828); assay: Primary qHTS for Identification of Calcium Integrin Binding Protein 1 (CIB1) Competitor (AID 1508620); conditions: CIB1-GST / FITC-alphaIIb peptide fluorescence polarization; series mostly up to 57.7 µM;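 also: GST tagged CIB1 binding a fluorescein labelled alphaIIb integrin peptide tracer; top concentration of the series differs between compounds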
Chain of Calcium and integrin-binding protein 1 (Homo sapiens) (Q99828 whole entry, looked up): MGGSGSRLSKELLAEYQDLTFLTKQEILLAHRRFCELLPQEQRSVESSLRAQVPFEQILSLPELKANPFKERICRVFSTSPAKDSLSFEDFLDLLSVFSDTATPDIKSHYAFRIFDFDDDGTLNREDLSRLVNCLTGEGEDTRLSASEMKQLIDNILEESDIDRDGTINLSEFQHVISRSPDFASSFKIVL
Procedure, shortened: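 Fluorescence polarization competition: GST-tagged CIB1 (1 uM final) preincubated with compound 15 min at room temperature, then FITC-labelled alphaIIb peptide (100 nM final) added. After 15 min at room temperature, polarization read at Ex 480/Em 540.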

[2] = Primary qHTS for inhibitors of nuclear receptor binding SET domain protein 2 (NSD2) in an isogenic RCH-ACV NSD2 p.E1099K mutant (9B) (AID 1645876); conditions: RCH-ACV NSD2 E1099K (9B) viability, CellTiter-Glo, 72 h; series mostly up to 44.9 µM; also: nearly all actives have a fitted effect of over 70% in size
[3] = Primary qHTS for inhibitors of nuclear receptor binding SET domain protein 2 (NSD2) in an RCH-ACV wild type WT cells (2C) (AID 1645877); conditions: RCH-ACV (leukaemia line) NSD2 WT (2C) viability, CellTiter-Glo, 72 h; series mostly up to 44.9 µM; also: nearly all actives have a fitted effect of over 70% in size
% is scaled to controls: 0 for no effect and ±100 for the full control effect.

Cc1cc(-n2c(=O)[nH]c(=O)n(C)c2=O)ccc1Oc1ccc(SC(F)(F)F)cc1
inactive: Potency [1] | Potency [2] | Potency [3]

C[C@H]1[C@H](C)CC[C@]2(C(=O)OC3OC(CO)C(O)C(O)C3O)CC[C@]3(C(=O)O)C(=CCC4[C@@]5(C)CC[C@H](O[C@@H]6O[C@@H](C)[C@H](OC7OC(CO)C(O)C(O)C7O)[C@@H](O)[C@H]6O)C(C)(C)C5CC[C@]43C)[C@H]12 (stereo not given in full)
inactive: Potency [1] | activity change, negative = viability loss [2] -7.55% [at 9.23 µM] | activity change, negative = cell killing [3] -2.86% [at 9.23 µM]

C[C@@]1(O)[C@H](O)[C@@H](CO)O[C@H]1n1cnc2c(=O)[nH]c(N)nc21
inactive: Potency [1] | Potency [2] | Potency [3]

CC(C)C1NC(=O)CNC(=O)C2CCCN2C(=O)C(Cc2c[nH]c3ccccc23)NC(=O)CNC(=O)C(C(O)c2ccc(O)cc2)NC(=O)CNC1=O (stereo not given) (cyclo(G[ξTyr(βOH)]GWPGV); configuration not given here)
inactive: Potency [1] | Potency [2] | Potency [3]

CC(=O)c1ccc(O[C@@H]2OC[C@@H](O)[C@H](O)[C@H]2O[C@]2(CO)O[C@H](CO)[C@@H](O)[C@@H]2O)c(O)c1
inactive: Potency [1] | Potency [2] | Potency [3]

C=C1CCC2C(C)(C)CC(O)CC2(C)C1CCC(C)CC(=O)O (stereo not given)
inactive: Potency [1] | Potency [2] | Potency [3]

C=C(CCO[C@@H]1O[C@H](CO)[C@@H](O)[C@H](O)[C@H]1O)C(=O)O
inactive: Potency [1] | Potency [2] | Potency [3]

CCC(C)/C=C(C)/C=C/C1=CC2=C(Cl)C(=O)C(C)(OC(C)=O)C(=O)C2=CN1CCCCC(N)C(=O)O (stereo not given)
inactive: Potency [1] | Potency [2] | Potency [3]

NC1(c2ccc(NC(=O)c3ccnc(-c4cc(C(=O)O)ccn4)c3)cc2)CC1
inactive: Potency [1] | Potency [2] | Potency [3]

C=C[C@H]1[C@H](O[C@@H]2O[C@H](CO)[C@@H](O)[C@H](O)[C@H]2O)OC=C2C(=O)N3Cc4c([nH]c5ccccc5c4=O)[C@@H]3C[C@H]21
inactive: Potency [1] | Potency [2] | Potency [3]

CC1=CC23[C@H](C=C(C(=O)O)[C@@H]2COC(=O)[C@]3(O)CO)[C@@H]1C (stereo not given in full)
inactive: Potency [1] | Potency [2] | Potency [3]

CC1(C)C(=O)N2c3ccccc3C(O)(CC(C(=O)O)n3cnc4ccccc4c3=O)C2N1O (stereo not given)
inactive: Potency [1] | Potency [2] | Potency [3]

CC/C=C/C(O)C(O)C1=C(C)C(=O)C2(O1)C(=O)NC(OC)(C(=O)c1ccccc1)C2O (stereo not given)
inactive: Potency [1] | Potency [2] | Potency [3]

CCCCCOc1ccc(-c2cc(-c3ccc(C(=O)N[C@H]4C[C@@H](O)[C@@H](O)NC(=O)C5[C@@H](O)[C@@H](C)CN5C(=O)C([C@H](O)CC(N)=O)NC(=O)C([C@H](O)[C@@H](O)c5ccc(O)c(OS(=O)(=O)O)c5)NC(=O)C5C[C@@H](O)CN5C(=O)C([C@@H](C)O)NC4=O)cc3)no2)cc1 (stereo partly drawn) (X2-[Orn(4R-OH,5R-OH)][ξThr(3R)][ξPro(4R-OH)][ξhTyr(3S-OH,4S-OH,3'-OSO3H)][ξGln(3R-OH)][X3]; lactam 1-C)
inactive: Potency [1] | Potency [2] | Potency [3]

COC(=O)C1=CO[C@@H](O[C@@H]2O[C@H](CO)[C@@H](O)[C@H](O)[C@H]2O)[C@@H]2[C@@H](C)[C@@H](O)C(O)[C@H]12 (stereo not given in full)
inactive: Potency [1] | Potency [2] | Potency [3]

CC(C)(Oc1ccc(-c2nc3cc(Cl)ccc3s2)cc1)C(=O)O
inactive: Potency [1] | Potency [2] | Potency [3]

COC(=O)C1=CO[C@@H](O[C@@H]2O[C@H](CO)[C@@H](O)[C@H](O)[C@H]2O)[C@@H]2C(C)CC(=O)[C@]12O (stereo not given in full)
inactive: Potency [1] | Potency [2] | Potency [3]

CC1(C)C2CC[C@]3(C)C(C(=O)C=C4[C@H]5C[C@@](C)(C(=O)O)CC[C@]5(C)CC[C@]43C)[C@@]2(C)CC[C@@H]1O (stereo not given in full)
inactive: Potency [1] | Potency [2] | Potency [3]

C=C1CCC2C(C)(C(=O)O)CCCC2(C)C1CC/C(C)=C\CO (stereo not given)
inactive: Potency [1] | Potency [2] | Potency [3]

CO[C@@H]1[C@]2(O)C(=O)N3/C=C\C(C)(C)c4[nH]c5ccccc5c4/C=C\3C(=O)N2[C@]23[C@H](CO)C(C)(C)N2c2ccccc2[C@]13O
inactive: Potency [1] | Potency [2] | Potency [3]

CC(=O)OC1CC2(C)C(CCC(C)C23Cc2c(O)cc4c(c2O3)CNC4=O)C(C)(C)C1O (stereo not given)
inactive: Potency [1] | Potency [2] | Potency [3]

CC(C)=CC[C@H]1O[C@]2(O)C([C@H]3CCC4[C@@]5(C)CC[C@H](O[C@@H]6O[C@H](CO)[C@H](O)[C@H](O[C@@H]7O[C@H](CO)[C@@H](O)[C@H](O)[C@H]7O)[C@H]6O[C@@H]6O[C@@H](C)[C@H](O)[C@@H](O)[C@H]6O)C(C)(C)C5CC[C@@]4(C)[C@]3(C)[C@H]2O)[C@@]1(C)O (stereo not given in full)
inactive: Potency [1] | activity change, negative = viability loss [2] -8.31% [at 9.23 µM] | activity change, negative = cell killing [3] -7.27% [at 9.23 µM]

COC(=O)c1c(CC=C(C)C)c(OC2OC(CO)C(O)C(O)C2O)c2ccccc2c1OC1OC(CO)C(O)C(O)C1O (stereo not given)
inactive: Potency [1] | Potency [2] | Potency [3]

COc1ccc(C(=O)CC(=O)O)c2c1C=CC(C)(C)O2
inactive: Potency [1] | Potency [2] | Potency [3]

CC1CCC23COC(=O)C2=CC(O)CC3C1(C)CCc1ccoc1 (stereo not given)
inactive: Potency [1] | Potency [2] | Potency [3]
